From PubChem BioAssay (NCATS)
Inconclusive results are not listed. The source made the active and inactive calls. Calls come from the whole dose curve; as a rule, active = well fitted curve in the direction sought with a large enough effect; inconclusive = small, poorly fitted or top-dose-only effect, or another doubt; inactive = no such curve, though single readings can be large; an effect the other way counts as inactive or inconclusive.

What was measured:
MCC-13 = assay: qHTS assay to identify novel small-molecules to repurpose for Merkel cell carcinoma treatment (AID 1296009); conditions: MCC and control cell lines, CellTiter-Glo viability, 72 h; series mostly up to 46 µM; note: nearly all actives have a fitted effect of over 60% in size
How it was run: (§1)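 qHTS format: cells treated with library compounds in DMSO across 8 (NPC) or 11 (MIPE) concentrations. Readout after 72 hr at 37 degree celsius was CellTiter-Glo luminescence.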

MCC-26 = assay: as above; conditions: MCC and control cell lines, CellTiter-Glo viability, 72 h; series mostly up to 46 µM
How it was run: as §1

MKL-1 = assay: as above; conditions: MCC and control cell lines, CellTiter-Glo viability, 72 h; series mostly up to 46 µM
How it was run: as §1

MKL-2 = assay: as above; conditions: MCC and control cell lines, CellTiter-Glo viability, 72 h; series mostly up to 46 µM
How it was run: as §1

UISO = assay: as above; conditions: MCC and control cell lines, CellTiter-Glo viability, 72 h; series mostly up to 46 µM
How it was run: as §1

WaGa = assay: as above; conditions: MCC and control cell lines, CellTiter-Glo viability, 72 h; series mostly up to 46 µM
How it was run: as §1

C33A = assay: Primary qHTS to identify gynecologic anti-cancer compounds using libraries of approved drugs and bioactive compounds (AID 1345084); conditions: Gynecologic cancer cell panel viability, ATPlite luminescence, 48 h; series mostly up to 57.5 µM; note: nearly all actives have a fitted effect of over 55% in size
How it was run: (§2)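 Cells, 1,000 per well, plated 16 h, then exposed 48 h at 37 C to compounds. Viability by ATPlite luminescence after 15 min at room temperature.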

CAOV3 = assay: as above; conditions: Gynecologic cancer cell panel viability, ATPlite luminescence, 48 h; series mostly up to 57.5 µM
How it was run: as §2

CASKI = assay: as above; conditions: Gynecologic cancer cell panel viability, ATPlite luminescence, 48 h; series mostly up to 57.5 µM
How it was run: as §2

Es-2 = assay: as above; conditions: Gynecologic cancer cell panel viability, ATPlite luminescence, 48 h; series mostly up to 57.5 µM
How it was run: as §2

HeLa = assay: as above; conditions: Gynecologic cancer cell panel viability, ATPlite luminescence, 48 h; series mostly up to 57.5 µM
How it was run: as §2

Hek293T = assay: as above; conditions: Gynecologic cancer cell panel viability, ATPlite luminescence, 48 h, control line for the selectivity index; series mostly up to 57.5 µM
How it was run: as §2

JEG-3 = assay: as above; conditions: Gynecologic cancer cell panel viability, ATPlite luminescence, 48 h; series mostly up to 57.5 µM
How it was run: as §2

OV90 = assay: as above; conditions: Gynecologic cancer cell panel viability, ATPlite luminescence, 48 h; series mostly up to 57.5 µM
How it was run: as §2

PA-1 = assay: as above; conditions: Gynecologic cancer cell panel viability, ATPlite luminescence, 48 h; series mostly up to 57.5 µM
How it was run: as §2

SKOV3 = assay: as above; conditions: Gynecologic cancer cell panel viability, ATPlite luminescence, 48 h; series mostly up to 57.5 µM
How it was run: as §2

Tov-21-G = assay: as above; conditions: Gynecologic cancer cell panel viability, ATPlite luminescence, 48 h; series mostly up to 57.5 µM
How it was run: as §2

Tov112D = assay: as above; conditions: Gynecologic cancer cell panel viability, ATPlite luminescence, 48 h; series mostly up to 57.5 µM
How it was run: as §2

[1] = Drug repurposing screens with cells derived from glioblastoma tumor samples (AID 1345199); conditions: GBM patient neurospheres viability, ATP luminescence, 48 h; note: nearly all actives have a fitted effect of over 40% in size
How it was run: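 Four patient lines of CD133+ GBM neurospheres were screened at several concentrations; hits were retested in those lines plus three slower-growing GBM lines, using 48-hour treatment and ATP-based viability.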

NIH3T3 = assay: qHTS assay to identify novel small-molecules to repurpose for Merkel cell carcinoma treatment (AID 1296009); conditions: MCC and control cell lines, CellTiter-Glo viability, 72 h; at 44.8 µM (top of the series) unless noted; note: nearly all actives have a fitted effect of over 60% in size
How it was run: as §1

[2] = at 45.9 µM (top of the series), tumour line B
[3] = at 45.9 µM (top of the series), tumour line D
[4] = at 46 µM (top of the series), tumour line A
[5] = at 46.1 µM (top of the series), tumour line C
% is set by controls: 0 for no effect and ±100 for the full control effect.

FC(F)(F)c1ccccc1-n1ccnc1
inactive: Potency (MCC-13) | Potency (MCC-26) | Potency (MKL-1) | Potency (MKL-2) | Potency (UISO) | Potency (WaGa) | Potency (C33A) | Potency (CAOV3) | Potency (CASKI) | Potency (Es-2) | Potency (HeLa) | Potency (Hek293T) | Potency (JEG-3) | Potency (OV90) | Potency (PA-1) | Potency (SKOV3) | Potency (Tov-21-G) | Potency (Tov112D) | activity, negative = cell killing [1, 2] -13.1% | activity, negative = cell killing [1, 3] -9.1% | activity, negative = cell killing [1, 4] -27.4% | activity, negative = cell killing [1, 5] -16.7%

O=C(O)CN(CCOCCOCCN(CC(=O)O)CC(=O)O)CC(=O)O
inactive: activity change, negative = cytotoxicity (MCC-13) -0.433% [at 0.597 µM] | activity change, negative = cytotoxicity (MCC-26) 19.1% [at 0.597 µM] | activity change, negative = cytotoxicity (MKL-1) 14.4% [at 0.597 µM] | activity change, negative = cytotoxicity (MKL-2) 9.35% [at 0.597 µM] | activity change, negative = cytotoxicity (UISO) 21.4% [at 0.597 µM] | activity change, negative = cytotoxicity (WaGa) 12.3% [at 0.597 µM] | activity change, negative = cytotoxicity (C33A) 11.2% [at 0.462 µM] | activity change, negative = cytotoxicity (CAOV3) 7.4% [at 0.462 µM] | activity change, negative = cytotoxicity (CASKI) 2.67% [at 0.462 µM] | activity change, negative = cytotoxicity (Es-2) -1.06% [at 0.462 µM] | activity change, negative = cytotoxicity (HeLa) 11.5% [at 0.462 µM] | activity change, negative = cytotoxicity (Hek293T) -0.823% [at 0.462 µM] | activity change, negative = cytotoxicity (JEG-3) -5.11% [at 0.462 µM] | activity change, negative = cytotoxicity (OV90) 2.64% [at 0.462 µM] | activity change, negative = cytotoxicity (PA-1) -1.54% [at 0.462 µM] | activity change, negative = cytotoxicity (SKOV3) 17.7% [at 0.462 µM] | activity change, negative = cytotoxicity (Tov-21-G) 1.63% [at 0.462 µM] | activity change, negative = cytotoxicity (Tov112D) 6.01% [at 0.462 µM] | activity, negative = cell killing [1, 2] -21% | activity, negative = cell killing [1, 3] -7% | activity, negative = cell killing [1, 4] -22.8% | activity, negative = cell killing [1, 5] 4.28%

OCCN1CCN(CCCN2c3ccccc3C=Cc3ccccc32)CC1
inactive: Potency (MCC-13) | Potency (MCC-26) | Potency (MKL-1) | Potency (MKL-2) | outcome (NIH3T3) | Potency (UISO) | Potency (C33A) | Potency (CAOV3) | Potency (CASKI) | Potency (Es-2) | Potency (Hek293T) | Potency (JEG-3) | Potency (PA-1) | Potency (Tov-21-G) | Potency (Tov112D)

CN(C)[C@@H]1C(=O)C(C(N)=O)=C(O)[C@@]2(O)C(=O)C3=C(O)c4c(O)ccc(Cl)c4[C@@H](O)[C@H]3C[C@@H]12
inactive: Potency (MCC-13) | Potency (MCC-26) | Potency (MKL-1) | Potency (MKL-2) | outcome (NIH3T3) | Potency (UISO) | Potency (WaGa) | Potency (C33A) | Potency (CAOV3) | Potency (CASKI) | Potency (Es-2) | Potency (HeLa) | Potency (Hek293T) | Potency (JEG-3) | Potency (OV90) | Potency (PA-1) | Potency (SKOV3) | Potency (Tov-21-G) | Potency (Tov112D) | activity, negative = cell killing [1, 2] -11.7% | activity, negative = cell killing [1, 3] -27% | activity, negative = cell killing [1, 5] -29.4%

CCn1nc(C(=O)O)c(=O)c2cc3c(cc21)OCO3
inactive: Potency (MCC-13) | Potency (MCC-26) | Potency (MKL-1) | Potency (MKL-2) | Potency (UISO) | Potency (WaGa) | Potency (C33A) | Potency (CAOV3) | Potency (CASKI) | Potency (Es-2) | Potency (HeLa) | Potency (Hek293T) | Potency (JEG-3) | Potency (OV90) | Potency (PA-1) | Potency (Tov-21-G) | Potency (Tov112D) | activity, negative = cell killing ([1]; at 20 µM (top of the series), tumour line C) -1.32% | activity, negative = cell killing ([1]; at 21.2 µM (top of the series), tumour line B) -10.1% | activity, negative = cell killing ([1]; at 21.2 µM (top of the series), tumour line D) -5.8% | activity, negative = cell killing ([1]; at 21.3 µM (top of the series), tumour line A) -22.7%
